Records with an inconclusive call do not appear. Entries that show only a call come without a potency. Active and inactive are the calls of the source. The call rests on the fitted dose curve; in most records, active means well fitted curve in the direction sought with a large enough effect; inconclusive means small, poorly fitted or top-dose-only effect, or another doubt; inactive means no such curve, though single readings can be large; an effect the other way counts as inactive or inconclusive.
Assays:
[1] = qHTS of pediatric cancer cell lines to identify multiple opportunities for drug repurposing: Primary screen for TC32 cells (AID 1347089); further: nearly all actives have a fitted effect of over 60% in size
In short: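 In the primary qHTS, MIPE compounds were tested at 11 concentrations (0.78 nM to 46 µM) and NPC compounds at 8 (0.59 nM to 46 µM) on TC32 cells for 48 h. CellTiter-Glo luminescence gave viability.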

[2] = qHTS of pediatric cancer cell lines to identify multiple opportunities for drug repurposing: Primary screen for DAOY cells (AID 1347090); further: nearly all actives have a fitted effect of over 55% in size
In short: (§1)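 Eight- or eleven-point concentration series, 48 h treatment at 37 degrees C in growth media; readout CellTiter-Glo luminescence. Potency and efficacy were taken from the concentration-response curves.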

[3] = qHTS of pediatric cancer cell lines to identify multiple opportunities for drug repurposing: Primary screen for SJ-GBM2 cells (AID 1347091)
In short: as §1

[4] = qHTS of pediatric cancer cell lines to identify multiple opportunities for drug repurposing: Primary screen for A673 cells (AID 1347092); further: nearly all actives have a fitted effect of over 45% in size
In short: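 48 h compound exposure, A673, 500-1,000 cells/well, 37 degrees C/5% CO2. MIPE: 11-point, 0.78 nM-46 µM; NPC: 8-point, 0.59 nM-46 µM (final). Readout CellTiter-Glo luminescence after 15 min RT.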

[5] = qHTS of pediatric cancer cell lines to identify multiple opportunities for drug repurposing: Primary screen for SK-N-MC cells (AID 1347093)
In short: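 Metabolically active cells were quantified by ATP-dependent luminescence (CellTiter-Glo, 15 min at room temperature) following 48 h treatment. Cells had been plated at 500-1,000 per well and settled for 5 h beforehand.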

[6] = qHTS of pediatric cancer cell lines to identify multiple opportunities for drug repurposing: Primary screen for NB-EBc1 cells (AID 1347095)
In short: (§2)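 Cells plated at 500-1,000/well in growth medium, compounds added after 5 h. MIPE tested at 11 points (from 0.78 nM), NPC at 8 points (from 0.59 nM). CellTiter-Glo luminescence after 48 h; concentration-response curves from primary screen.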

[7] = qHTS of pediatric cancer cell lines to identify multiple opportunities for drug repurposing: Primary screen for U-2 OS cells (AID 1347096); further: nearly all actives have a fitted effect of over 50% in size
In short: (§3)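 Cells (500-1,000/well) in growth media were settled 5 h at 37 degrees C, then given compounds for 48 h. Viability was read as CellTiter-Glo luminescence. Primary runs used MIPE at 11 points (0.78 nM-46 µM) and NPC at 8 points (0.59 nM-46 µM); follow-ups used 11 points.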

[8] = qHTS of pediatric cancer cell lines to identify multiple opportunities for drug repurposing: Primary screen for Saos-2 cells (AID 1347097); further: nearly all actives have a fitted effect of over 40% in size
In short: as §2

[9] = qHTS of pediatric cancer cell lines to identify multiple opportunities for drug repurposing: Primary screen for SK-N-SH cells (AID 1347098); further: nearly all actives have a fitted effect of over 65% in size
In short: (§4)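 Cells (500-1,000/well) rested 5 h, then received compounds for 48 h; metabolically active cells were measured by CellTiter-Glo luminescence. Final concentrations spanned up to 46 µM (MIPE, 11-point) or 0.59 nM-46 µM (NPC, 8-point) in primary screens, 11-point in follow-ups.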

[10] = qHTS of pediatric cancer cell lines to identify multiple opportunities for drug repurposing: Primary screen for LAN-5 cells (AID 1347100)
In short: as §3

[11] = qHTS of pediatric cancer cell lines to identify multiple opportunities for drug repurposing: Primary screen for OHS-50 cells (AID 1347103); further: nearly all actives have a fitted effect of over 40% in size
In short: as §4

[12] = qHTS of pediatric cancer cell lines to identify multiple opportunities for drug repurposing: Primary screen for MG 63 (6-TG R) cells (AID 1347105); further: nearly all actives have a fitted effect of over 50% in size
In short: as §2

[13] = qHTS of pediatric cancer cell lines to identify multiple opportunities for drug repurposing: Primary screen for control Hh wild type fibroblast cells (AID 1347106); further: nearly all actives have a fitted effect of over 55% in size
In short: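 Viability after 48 h compound treatment at 37C, 500-1,000 cells/well, read as ATP luminescence with CellTiter-Glo. Primary screens used 11-point (MIPE, 0.78 nM-46 µM) or 8-point (NPC, 0.59 nM-46 µM) final concentrations; follow-up screens used 11-point dilutions.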

[14] = qHTS of pediatric cancer cell lines to identify multiple opportunities for drug repurposing: Primary screen for BT-37 cells (AID 1347094)
In short: as §2

[15] = qHTS of pediatric cancer cell lines to identify multiple opportunities for drug repurposing: Primary screen for Rh18 cells (AID 1347102); further: nearly all actives have a fitted effect of over 65% in size
In short: as §3

[16] = qHTS of pediatric cancer cell lines to identify multiple opportunities for drug repurposing: Primary screen for RD cells (AID 1347104); further: nearly all actives have a fitted effect of over 55% in size
In short: as §2

[17] = qHTS of pediatric cancer cell lines to identify multiple opportunities for drug repurposing: Primary screen for Rh30 cells (AID 1347107); further: nearly all actives have a fitted effect of over 75% in size
In short: as §3

[18] = qHTS of pediatric cancer cell lines to identify multiple opportunities for drug repurposing: Primary screen for NB1643 cells (AID 1347099); further: nearly all actives have a fitted effect of over 50% in size
In short: as §2

[19] = qHTS of pediatric cancer cell lines to identify multiple opportunities for drug repurposing: Primary screen for BT-12 cells (AID 1347101); further: nearly all actives have a fitted effect of over 25% in size
In short: as §4
Potency means the concentration at half of the fitted maximal effect.

SMILES | Potency [1] | Potency [2] | Potency [3] | Potency [4] | Potency [5] | Potency [6] | Potency [7] | Potency [8] | Potency [9] | Potency [10] | Potency [11] | Potency [12] | Potency [13] | Potency [14] | Potency [15] | Potency [16] | Potency [17] | Potency [18] | Potency [19]
COc1ccc(-n2c(C)c([N+](=O)[O-])c3ccc(O)cc32)cc1 | inactive | inactive | inactive | 7.43 µM (active) | 1.18 µM (active) | inactive | inactive | inactive | 19.2 µM (active) | inactive | inactive | inactive | inactive |  |  |  |  |  | 
CC(C)C[C@H](CC(=O)O)C(=O)N[C@@H](Cc1c[nH]c2ccccc12)C(=O)N[C@@H](C)c1ccccc1 | inactive | inactive | 3.72 µM (active) | 1.87 µM (active) | 1.66 µM (active) | 1.05 µM (active) | inactive |  |  | 2.64 µM (active) |  | inactive | inactive | 3.06 µM (active) | inactive | inactive | inactive |  | 
COc1cc(O)c2c(c1)C(=O)c1cc(C)cc(O)c1C2=O | inactive | inactive | inactive | inactive | inactive | inactive | inactive |  | inactive | inactive | inactive | inactive | inactive | inactive |  | inactive |  | inactive | inactive
CCOC(=O)O[C@]1(C(=O)OCCl)CC[C@@H]2[C@H]3CCC4=CC(=O)C=C[C@]4(C)[C@@H]3[C@@H](O)C[C@@]21C | inactive | inactive | inactive | inactive |  | inactive | inactive | inactive | inactive | inactive | inactive | inactive | inactive | inactive | inactive | inactive | inactive | inactive | inactive
CC(C)(C(=O)NCC(F)(F)C(F)(F)F)C(=O)N[C@@H]1C(=O)Nc2ccccc2-c2ccccc21 | inactive | 18.7 µM (active) | 1.05 µM (active) | 0.0935 µM (active) | 3.72 µM (active) | 4.69 µM (active) |  |  |  | 0.662 µM (active) | 1.53 µM (active) | inactive | inactive | 0.769 µM (active) | inactive |  |  |  | 1.09 µM (active)
CCC(=O)O[C@]1(C(=O)CO)CC[C@H]2[C@@H]3CCC4=CC(=O)CC[C@]4(C)[C@@H]3CC[C@@]21C | inactive | inactive | inactive | inactive | inactive | inactive | inactive | inactive | inactive | inactive |  | inactive | inactive | inactive | inactive | inactive | inactive | inactive | inactive
O=c1c(-c2ccc(O)cc2)coc2cc(O[C@@H]3O[C@H](CO)[C@H](O)[C@H](O)[C@H]3O)ccc12 | inactive | inactive | inactive | inactive |  | inactive | inactive | inactive | inactive | inactive | inactive | inactive | inactive | inactive |  | inactive |  | inactive | inactive
COc1cc2nc(-c3ccc(N4CCN(C)CC4)cc3)nc(NCCN3CCOCC3)c2cc1OC | 523 nM (active) | 0.0743 µM (active) | 0.148 µM (active) | 0.0235 µM (active) | 0.0372 µM (active) | 1.48 µM (active) | 935 nM (active) | 296 nM (active) | 4.82 µM (active) | 0.0187 µM (active) | 0.0544 µM (active) | 1.48 µM (active) | 3.32 µM (active) | 3.06 µM (active) | 235 nM (active) | 41.8 nM (active) | 46.9 nM (active) | 1.87 µM (active) | 0.153 µM (active)
CO[C@H]1C=CO[C@@]2(C)Oc3c(C)c(O)c4c(O)c(c5c(c4c3C2=O)NC2(CCN(CC(C)C)CC2)N=5)=NC(=O)C(C)=CC=C[C@H](C)[C@H](O)[C@@H](C)[C@@H](O)[C@@H](C)[C@H](OC(C)=O)[C@H]1C | inactive | inactive | inactive | inactive | inactive | inactive | inactive | inactive | inactive |  |  | inactive | inactive | inactive | inactive | inactive | inactive | inactive | inactive
NS(=O)(=O)c1cccc2c1C(=O)c1cccc(O)c1C2=O | inactive | 0.935 µM (active) | 0.59 µM (active) | 0.372 µM (active) | 0.935 µM (active) | 0.833 µM (active) | 590 nM (active) | 264 nM (active) | 30.4 µM (active) | 1.05 µM (active) | 0.769 µM (active) | 2.35 µM (active) |  | 0.432 µM (active) | 743 nM (active) | 526 nM (active) | 2350 nM (active) | 1.05 µM (active) | 0.273 µM (active)
N[C@H](CSC(c1ccccc1)(c1ccccc1)c1ccccc1)C(=O)O | inactive | 18.7 µM (active) | 5.26 µM (active) | 9.35 µM (active) | 14.8 µM (active) | 11.8 µM (active) |  | 9350 nM (active) | inactive |  | 6.11 µM (active) | inactive | inactive |  | inactive |  | inactive | inactive | 27.3 µM (active)
CCC(CC)[C@H](NC(C)=O)[C@@H]1[C@H](O)[C@@H](C(=O)O)C[C@@H]1N=C(N)N | inactive | inactive | inactive | inactive | inactive | inactive | inactive | inactive | inactive | inactive | inactive | inactive | inactive | inactive |  | inactive |  | inactive | inactive
